The supplement of paper PMC11383364
± gives the standard deviation of the averaged measurements.

Each molecule was assayed on SUM149 (assay: percent difference in area under dose-response curve of relative cell number, RPMI vs HPLM; higher = drug relatively more effective in HPLM than RPMI (negative = less effective in HPLM)). Conditions: treatment time: 72 h; dose range: 10-point, 1 nM to 20 µM; media compared: RPMI vs HPLM.
Description: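 SUM149 triple-negative breast cancer cells, 500 cells/well in 384-well plates, were grown in RPMI or human plasma-like medium (HPLM) with 5% dialyzed FBS. They were pin-transferred with an anticancer plus metabolic-inhibitor library in 10-point dose series (20 µM to 1 nM). After 72 h, cells were fixed, stained with bisbenzimide and counted by Acumen plate cytometry. The AUC of relative survival vs dose was computed per medium, and the percent difference in AUC between RPMI and HPLM is reported.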

In order of rising “percent difference in area under dose-response curve” value:
1. CC(=O)[C@]1(O)Cc2c(O)c3c(c(O)c2[C@@H](O[C@H]2C[C@H](N)[C@H](O)[C@H](C)O2)C1)C(=O)c1ccccc1C3=O [Idarubicin_HCl]  -49.3%
2. S=c1nc[nH]c2nc[nH]c12 [6_Mercaptopurine]  -31.7%
3. COc1cccc(-c2cc(F)ccc2[C@H]2Cc3nc(N)nc(C)c3C(=O)N2)n1  -28.8%
4. CCN(CC)C(=S)SSC(=S)N(CC)CC [Disulfiram]  -27.1 ± 6.8%
5. COc1cccc2c1C(=O)c1c(O)c3c(c(O)c1C2=O)C[C@@](O)(C(C)=O)C[C@@H]3O[C@H]1C[C@H](N)[C@H](O)[C@H](C)O1 [Daunorubicin_HCl]  -26.8%
6. COc1c(C)cnc(Cn2cnc3c(Cl)nc(N)nc32)c1C  -26.2%
7. O=C1c2c(O)ccc(O)c2C(=O)c2c(NCCNCCO)ccc(NCCNCCO)c21 [Mitoxantrone]  -23.7%
8. CN(NC(=O)CC(=O)NN(C)C(=S)c1ccccc1)C(=S)c1ccccc1 [Elesclomol]  -21.3 ± 1.7%
9. CC[n+]1c(-c2ccccc2)c2cc(N)ccc2c2ccc(N)cc21 [Ethidium_Bromide]  -18.5%
10. CC(C)C[C@H](NC(=O)CNC(=O)c1cc(Cl)ccc1Cl)B(O)O  -12.2%
11. CCNC(=O)c1noc(-c2cc(Cl)c(O)cc2O)c1-c1ccc(OC)cc1  -12.2%
12. CC1(COc2ccc3c(c2)ncn3-c2ccc3cccc(N4CCC(N)CC4)c3n2)COC1 [Crenolanib]  -11.6%
13. CN1CCC(CNc2ccc3ncc(-c4cccc(OC(F)(F)F)c4)n3n2)CC1 [SGI1776_free_base]  -10.5%
14. COc1c(C)c2c(c(O)c1C/C=C(\C)CCC(=O)O)C(=O)OC2 [Mycophenolic_Acid]  -8.4%
15. CC(C)n1c(/C=C/C(O)CC(O)CC(=O)O)c(-c2ccc(F)cc2)c2ccccc21 (stereo not given) [Fluvastatin_sodium]  -8.4%
16. C[C@H]1O[C@@H](O[C@H]2[C@@H](O)C[C@H](O[C@H]3[C@@H](O)C[C@H](O[C@H]4CC[C@@]5(C)[C@H](CC[C@@H]6[C@@H]5CC[C@]5(C)[C@@H](C7=CC(=O)OC7)CC[C@]65O)C4)O[C@@H]3C)O[C@@H]2C)C[C@H](O)[C@@H]1O [Digitoxin]  -8.01%
17. N#CC[C@H](C1CCCC1)n1cc(-c2ncnc3[nH]ccc23)cn1 [Ruxolitinib]  -7.13%
18. COc1ccc(S(=O)(=O)Nc2cccnc2Nc2ccc(O)cc2)cc1  -6.35%
19. Cc1ccc(NC(=O)c2ccc(CN3CCN(C)CC3)cc2)cc1Nc1nccc(-c2cccnc2)n1 [Imatinib]  -5.87%
20. Cc1ccc(C(=O)c2cc(O)c(O)c([N+](=O)[O-])c2)cc1 [Tolcapone]  -5.18%
21. Cc1ccc([C@@H]2O[C@H](CO)[C@@H](O)[C@H](O)[C@H]2O)cc1Cc1ccc(-c2ccc(F)cc2)s1 [Canagliflozin]  -4.56%
22. Cc1ccc(NC(=O)c2ccc(CN3CCN(C)CC3)cc2)cc1Nc1nccc(-c2cccnc2)n1 [Imatinib_Mesylate]  -3.71%
23. COc1ccccc1-c1cc(Nc2cccc(CS(N)(=O)=O)c2)ncn1  -3.21%
24. C=C(c1ccc(C(=O)O)cc1)c1cc2c(cc1C)C(C)(C)CCC2(C)C [Bexarotene]  -2.87%
25. NC(=O)Nc1cc(-c2cccc(F)c2)sc1C(=O)N[C@H]1CCCNC1  -2.68%
26. Cc1cc2c(F)c(Oc3ncnn4cc(OC[C@@H](C)O)c(C)c34)ccc2[nH]1 [Brivanib]  -2.59%
27. O=S(=O)(N=Cc1c(O)ccc2ccccc12)c1cccs1  -2.44%
28. COc1cc2ncnc(Nc3ccc(F)c(Cl)c3)c2cc1OCCCN1CCOCC1 [Gefitinib]  -2.1%
29. CC[C@H](CO)Nc1nc(NCc2ccccc2)c2ncn(C(C)C)c2n1 [Roscovitine]  -1.29%
30. CCOC(=O)[C@@H](N)CCC(=O)N[C@@H](CSCc1ccccc1)C(=O)N[C@@H](C(=O)OCC)c1ccccc1 [Telintra]  2.03%
31. CCN(CC)CCNC(=O)c1c(C)[nH]c(/C=C2\C(=O)Nc3ccc(F)cc32)c1C [Sunitinib_Malate]  3.02%
32. CCC(C)SSc1ncc[nH]1 (stereo not given)  3.05%
33. COC(=O)c1ccc2c(c1)NC(=O)/C2=C(\Nc1ccc(N(C)C(=O)CN2CCN(C)CC2)cc1)c1ccccc1  3.26%
34. O=C(O[C@@H]1Cc2c(O)cc(O)cc2O[C@@H]1c1cc(O)c(O)c(O)c1)c1cc(O)c(O)c(O)c1 [_Epigallocatechin_gallate]  3.46%
35. Cn1cc(-c2ccc3c(c2)CCN3C(=O)Cc2cccc(C(F)(F)F)c2)c2c(N)ncnc21  4.03%
36. O=C(CCCCCCC(=O)Nc1ccccc1)NO [Vorinostat]  4.7%
37. Cc1cc(NC(=O)c2cccc(NC(=O)/C=C/CN(C)C)c2)ccc1Nc1nccc(-c2cccnc2)n1  7.32%
38. CC(C)c1onc(-c2c(Cl)cccc2Cl)c1COc1ccc(/C=C/c2cccc(C(=O)O)c2)c(Cl)c1  7.59%
39. O=c1[nH]c(=O)n([C@H]2C[C@H](O)[C@@H](CO)O2)cc1F [Floxuridine]  14.1%
40. Cc1ccc(C(=O)Nc2ccc(CN3CCN(C)CC3)c(C(F)(F)F)c2)cc1C#Cc1cnc2cccnn12 [Ponatinib]  16.9%
